Here are results for eight molecules from PubChem BioAssay (Tox21).

SMILES strings stand for the structures. Inconclusive results are not listed. The source made the active and inactive calls. Unless noted, calls follow the shape of the dose curve; as a rule, active = well fitted curve in the direction sought with a large enough effect in the repeat runs; inconclusive = weak or mixed curves; inactive = no such curve, though single readings can be large; an effect the other way counts as inactive or inconclusive.

Test [1] is described as follows: qHTS assay to identify small molecule agonists of the androgen receptor (AR) signaling pathway in the presence of an antagonist - cell viability counter screen (AID 1259379). Also: nearly all actives have a fitted effect of over 25% in size. Also: potency is read from the fitted curve at half-maximal effect. The gist of the method:
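Each compound was tested at 15 concentrations on MDA-kb2 cells in the presence of 3.0uM nilutamide. Viability was measured by CellTiter-Fluor fluorescence after a 16 hr incubation at 37C in a CO2-free atmosphere.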
On the technique in general: In qHTS, concentration-response curves come from the screen itself.

Test [2] in a line: qHTS assay to identify small molecule agonists of the estrogen receptor beta (ER-beta) signaling pathway - cell viability counter screen (AID 1259380). Also: nearly all actives have a fitted effect of over 30% in size. Also: potency is read from the fitted curve at half-maximal effect. The gist of the method: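 Compounds dissolved in DMSO were pin-transferred onto ER-beta-UAS-bla HEK293T cells that had settled 6 hr, and exposure ran 16 hr at 37C. Following the reporter read, CellTiter-Glo luminescence after 30 min at room temperature indicated cytotoxicity.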

Test [3] in a line: qHTS assay to identify small molecule antagonists of the estrogen receptor beta (ER-beta) signaling pathway - cell viability counter screen (AID 1259382). Also: nearly all actives have a fitted effect of over 55% in size. Also: potency is read from the fitted curve at half-maximal effect. The gist of the method: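 CellTiter-Glo ATP luminescence measured after the LiveBLAzer read in the same wells; ER-beta-UAS-bla HEK293T cells, 16 hr compound treatment with 1nM 17-beta-estradiol agonist at 37C, 5% CO2.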
Test [4] addresses Estrogen receptor (Homo sapiens) (UniProt P03372). Put plainly: qHTS assay to identify small molecule agonists of the estrogen receptor alpha (ER-alpha) signaling pathway in the presence of an antagonist (AID 1259383; calls by dose curve; also: nearly all actives have a fitted effect of over 15% in size; also: potency is read from the fitted curve at half-maximal effect; as to activation: top concentration of the series differs between compounds). The gist of the method:
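Luminescent ERE-luciferase reporter, VM7Luc4E2 cells (endogenous ER-alpha); 10.0nM ICI-182,780 final; 15-point compound titration; 22hr at 37C; ONE-Glo, 30min RT.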

The target in test [5] is Thyrotropin receptor (Homo sapiens) (UniProt P16473). The test can be described thus: qHTS assay to identify small molecule antagonists of the thyroid stimulating hormone receptor (TSHR) signaling pathway (AID 1259385; calls by dose curve; also: nearly all actives have a fitted effect of over 20% in size). The gist of the method:
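TSHR-HEK293 cells were plated and held 18 h at 37C/5% CO2, then given compound plus Ro20-1724 and stimulated with TSH at 1.5 ng/mL final. After 30 min at room temperature, cAMP was detected with cAMP-d2/anti-cAMP-cryptate (1 h) by fluorescence.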

Test [6] can be described thus: qHTS assay to identify small molecule antagonists of the TGF-beta/Smad signaling pathway - cell viability counter screen (AID 1346824). Also: nearly all actives have a fitted effect of over 50% in size. Also: potency is read from the fitted curve at half-maximal effect. The gist of the method:
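SBE-bla HEK 293T cells were plated overnight at 37 C, then given compounds in DMSO plus TGF-beta1 (added as 0.25 ng/mL solution) for 5 hr. After the bla read, CellTiter-Glo was added to the same wells and luminescence read after 30 min at room temperature.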

A short description of test [7]: qHTS assay to identify small molecule agonists of the TGF-beta/Smad signaling pathway - cell viability counter screen (AID 1346829). Also: nearly all actives have a fitted effect of over 45% in size. Also: potency is read from the fitted curve at half-maximal effect. The gist of the method:
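Here the cytotoxicity of library compounds is measured in SBE-bla HEK 293T cells treated for 5 hr, using CellTiter-Glo added to wells already read for the beta-lactamase reporter.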

The nature of test [8]: qHTS assay to identify small molecule agonists of the TGF-beta/Smad signaling pathway (AID 1346859; active = well fitted activation curve with a large enough effect in the signal ratio in the repeat runs, not every such curve was filed as active; the % refers to the signal ratio; also: series mostly up to about 77 µM). The gist of the method: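 After overnight seeding, SBE-bla HEK 293T cells are dosed with compounds in DMSO and kept 5 hr at 37 C, 5% CO2. LiveBLAzer-type FRET substrate is then applied for 2 hr at room temperature.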
Test [9] is described as follows: Caspase-3/7 induction in HepG2 cells by small molecules, qHTS assay (AID 1346978). Also: nearly all actives have a fitted effect of over 15% in size. The gist of the method: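 Wild-type HepG2 cells (2,000/well) were settled 5 h at 37 C, 5% CO2, then exposed to compounds in DMSO for 17 h. Caspase-3/7 activity was read by luminescence 30 min after adding Caspase-Glo 3/7 reagent at room temperature.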
The nature of test [10]: qHTS assay to identify small molecule agonists of the estrogen receptor alpha (ER-alpha) signaling pathway in the presence of an antagonist - cell viability counter screen (AID 1259386).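 Also: cells exposed to compounds for 22 h at 37 °C before the viability read; nearly all actives have a fitted effect of over 30% in size.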 Also: potency is read from the fitted curve at half-maximal effect. The gist of the method: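 Using estrogen-depleted VM7Luc4E2 cells, the 15-concentration compound series was applied together with 10.0nM ICI-182,780 and incubated 22hr at 37C/5% CO2. Cell viability was then scored by CellTiter-Fluor.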

Test [11] is described as follows: qHTS assay to identify small molecule antagonists of the progesterone receptor (PR) signaling pathway - cell viability counter screen (AID 1346798). Also: nearly all actives have a fitted effect of over 50% in size. Also: potency is read from the fitted curve at half-maximal effect. The gist of the method:
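CellTiter-Glo luminescence; PR-UAS-bla HEK293T, 3,000 cells/well; compound + R5020, 16 hr, 37C/5% CO2; 30 min RT before read.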

Test [12] deals with Thyrotropin-releasing hormone receptor (Homo sapiens) (UniProt P34981). The test can be described thus: qHTS assay to identify small molecule antagonists of the thyrotropin-releasing hormone receptor (TRHR) signaling pathway (AID 1346877; active = well fitted inhibition curve with a large enough effect in the repeat runs, not every such curve was filed as active; also: series mostly up to about 51 µM). The gist of the method: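 Calcium signal in dye-loaded TRHR/HEK293 cells; compounds added 5 min before TRH (1 nM final); fluorescence monitored 3 min at 1 s steps.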
Thyrotropin-releasing hormone receptor (Homo sapiens), sequence (P34981 whole entry, looked up): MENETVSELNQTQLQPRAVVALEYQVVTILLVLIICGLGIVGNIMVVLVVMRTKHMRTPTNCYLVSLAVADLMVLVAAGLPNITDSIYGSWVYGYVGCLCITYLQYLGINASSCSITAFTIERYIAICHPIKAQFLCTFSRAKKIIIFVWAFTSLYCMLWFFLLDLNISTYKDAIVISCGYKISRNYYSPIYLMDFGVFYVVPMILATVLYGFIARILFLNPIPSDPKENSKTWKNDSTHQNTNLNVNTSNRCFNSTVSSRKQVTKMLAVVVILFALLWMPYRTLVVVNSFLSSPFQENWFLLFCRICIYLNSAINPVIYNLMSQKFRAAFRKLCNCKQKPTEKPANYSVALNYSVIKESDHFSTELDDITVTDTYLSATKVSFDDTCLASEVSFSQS

Test [13] shares this target. Put plainly: qHTS assay to identify small molecule agonists of the thyrotropin-releasing hormone receptor (TRHR) signaling pathway (AID 1346891; calls by dose curve;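 also: HEK293 cells expressing TRHR with calcium dye readout; series mostly up to about 58 µM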). The gist of the method: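 Compounds were tested as agonists at 15 concentrations, in triplicate, on TRHR-Hek293 cells; calcium-sensitive dye fluorescence was recorded for 3 min following addition.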
Test [14] in a line: Human pregnane X receptor (PXR) small molecule agonists, qHTS cell viability counter screen (AID 1346977). Also: nearly all actives have a fitted effect of over 50% in size. Also: potency is read from the fitted curve at half-maximal effect. The gist of the method: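 Viability counter screen: CellTiter-Fluor signal in PXR-Luc HepG2 cells, 24hr compound exposure, 37C, 5% CO2.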
Test [15] in a line: qHTS assay to identify small molecule agonists or antagonists of the thyroid stimulating hormone receptor (TSHR) signaling pathway - wild type cell line counter screen (AID 1259384; calls by dose curve). The gist of the method:
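Wild-type HEK293 cells were plated 18 h at 37 C/5% CO2, pin-dosed with compound plus Ro20-1724 medium, held 30 min at room temperature, then given cAMP-d2 and anti-cAMP-cryptate; fluorescence was read after 1 h. Fifteen concentrations, triplicate.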

Test [16] has as its target Progesterone receptor (Homo sapiens) (UniProt P06401). The test can be described thus: qHTS assay to identify small molecule agonists of the progesterone receptor (PR) signaling pathway (AID 1346784; calls by dose curve; also: nearly all actives have a fitted effect of over 30% in size). The gist of the method: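 Fluorescence from LiveBLAzer B/G FRET substrate cleavage (2 hr, RT) reported PR activation in PR-UAS-bla HEK 293T cells treated 16 hr at 37C/5% CO2 with compounds; medium contained 2% charcoal-stripped FBS.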

For test [17] the target is unchanged. Put plainly: qHTS assay to identify small molecule antagonists of the progesterone receptor (PR) signaling pathway (AID 1346795; active = well fitted inhibition curve with a large enough effect in the signal ratio in the repeat runs, not every such curve was filed as active; the % refers to the signal ratio; also: potency is read from the fitted curve at half-maximal effect). The gist of the method:
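Fluorescence intensity measured 2 hr after adding beta-lactamase FRET substrate to PR-UAS-bla HEK293T cells that had been co-treated 16 hr with compound and 1 nM R5020 (final concentration) in 2% charcoal-stripped FBS.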

A short description of test [18]: qHTS assay to identify small molecule agonists of the progesterone receptor (PR) signaling pathway - cell viability counter screen (AID 1346799; calls by dose curve; also: nearly all actives have a fitted effect of over 45% in size; also: potency is read from the fitted curve at half-maximal effect). The gist of the method:
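In parallel with the beta-lactamase readout, cytotoxicity toward PR-UAS-bla HEK293T cells was measured by CellTiter-Glo luminescence following 16 hr compound incubation in 2% charcoal-stripped FBS medium.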

Estrogen receptor (Homo sapiens), sequence (P03372 whole entry, looked up): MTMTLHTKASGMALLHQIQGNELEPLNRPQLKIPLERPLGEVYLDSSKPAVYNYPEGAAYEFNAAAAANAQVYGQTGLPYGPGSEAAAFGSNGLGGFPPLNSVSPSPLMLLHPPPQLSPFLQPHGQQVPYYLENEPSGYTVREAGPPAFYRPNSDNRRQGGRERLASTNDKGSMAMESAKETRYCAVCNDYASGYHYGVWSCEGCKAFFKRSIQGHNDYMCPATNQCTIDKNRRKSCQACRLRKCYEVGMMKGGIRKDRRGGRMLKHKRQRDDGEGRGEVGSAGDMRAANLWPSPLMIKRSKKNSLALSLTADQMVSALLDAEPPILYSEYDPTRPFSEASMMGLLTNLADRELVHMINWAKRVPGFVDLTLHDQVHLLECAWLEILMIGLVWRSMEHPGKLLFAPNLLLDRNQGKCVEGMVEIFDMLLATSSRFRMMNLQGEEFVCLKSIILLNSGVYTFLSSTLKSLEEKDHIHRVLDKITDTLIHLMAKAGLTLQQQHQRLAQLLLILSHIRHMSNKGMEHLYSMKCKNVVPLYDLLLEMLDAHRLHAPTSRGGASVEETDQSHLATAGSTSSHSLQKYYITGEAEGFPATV
Thyrotropin receptor (Homo sapiens), sequence (P16473 whole entry, looked up): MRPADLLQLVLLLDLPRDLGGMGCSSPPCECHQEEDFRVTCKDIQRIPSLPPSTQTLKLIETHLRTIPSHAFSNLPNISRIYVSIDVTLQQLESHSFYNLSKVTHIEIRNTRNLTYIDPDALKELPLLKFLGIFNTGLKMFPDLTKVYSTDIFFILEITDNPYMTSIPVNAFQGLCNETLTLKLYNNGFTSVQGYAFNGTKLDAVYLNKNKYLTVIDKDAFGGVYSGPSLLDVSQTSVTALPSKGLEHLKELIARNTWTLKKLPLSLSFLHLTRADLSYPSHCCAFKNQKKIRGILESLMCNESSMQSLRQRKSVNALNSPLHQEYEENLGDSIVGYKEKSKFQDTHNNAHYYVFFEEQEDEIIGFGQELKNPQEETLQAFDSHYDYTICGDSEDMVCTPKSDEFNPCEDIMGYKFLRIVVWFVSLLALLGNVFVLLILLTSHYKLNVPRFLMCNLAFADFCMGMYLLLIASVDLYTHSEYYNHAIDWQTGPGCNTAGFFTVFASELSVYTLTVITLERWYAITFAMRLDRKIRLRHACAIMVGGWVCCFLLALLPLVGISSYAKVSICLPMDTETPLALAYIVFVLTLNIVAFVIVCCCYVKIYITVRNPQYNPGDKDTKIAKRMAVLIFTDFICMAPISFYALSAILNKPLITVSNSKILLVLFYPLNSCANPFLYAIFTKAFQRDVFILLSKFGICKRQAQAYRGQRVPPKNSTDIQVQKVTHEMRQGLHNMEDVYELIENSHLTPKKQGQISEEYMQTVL
Progesterone receptor (Homo sapiens), sequence (P06401 whole entry, looked up): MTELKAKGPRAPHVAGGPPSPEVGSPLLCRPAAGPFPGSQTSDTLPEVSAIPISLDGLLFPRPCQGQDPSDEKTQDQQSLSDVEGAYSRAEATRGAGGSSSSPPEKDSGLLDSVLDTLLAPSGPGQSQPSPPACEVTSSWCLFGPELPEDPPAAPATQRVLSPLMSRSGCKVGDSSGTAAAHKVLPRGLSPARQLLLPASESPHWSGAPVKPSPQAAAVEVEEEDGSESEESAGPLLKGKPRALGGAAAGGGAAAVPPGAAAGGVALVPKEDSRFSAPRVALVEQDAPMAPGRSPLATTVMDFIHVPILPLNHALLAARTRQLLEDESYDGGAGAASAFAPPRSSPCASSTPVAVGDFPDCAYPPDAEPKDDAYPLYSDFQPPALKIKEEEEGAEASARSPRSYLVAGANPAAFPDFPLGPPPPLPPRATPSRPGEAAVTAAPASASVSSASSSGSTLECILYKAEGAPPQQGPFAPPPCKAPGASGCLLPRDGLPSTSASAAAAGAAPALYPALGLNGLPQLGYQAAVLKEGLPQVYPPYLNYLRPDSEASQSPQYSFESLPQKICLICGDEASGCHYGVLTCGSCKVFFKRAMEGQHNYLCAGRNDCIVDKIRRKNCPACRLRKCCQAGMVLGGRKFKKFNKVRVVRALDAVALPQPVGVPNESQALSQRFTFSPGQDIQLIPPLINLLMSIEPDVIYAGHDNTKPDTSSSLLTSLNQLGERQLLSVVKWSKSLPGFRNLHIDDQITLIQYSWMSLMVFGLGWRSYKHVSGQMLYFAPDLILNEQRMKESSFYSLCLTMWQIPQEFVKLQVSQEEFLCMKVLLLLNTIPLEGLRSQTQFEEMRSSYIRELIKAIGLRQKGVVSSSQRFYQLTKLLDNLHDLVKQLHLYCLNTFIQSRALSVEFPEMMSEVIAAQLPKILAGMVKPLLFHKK

Take `Oc1ccc(C(=C(Cl)Cl)c2ccc(O)cc2)cc1`: the Potency result in test [1], in test [5], in test [6], in test [7] and in [9] was “inactive” each time. Moreover, the figures for the Potency in test [2], in test [3] and in test [4] were 68.5 µM (active), 68.5 µM (active) and 1.93 µM (active), respectively. Besides, in test [8], the result was inactive.
Take `CC(C)OC(=S)S`: the Potency result in test [1], in test [2], in test [3], in [4], in test [5] and in [10] was “inactive” throughout. Also, the Potency result in test [6], in test [7], in test [12], in [13], in [14] and in test [9] was “inactive” throughout. Also, the Potency in test [11] was 7.7 µM (active). Besides, the result in test [8] was inactive.
As to `C=CC(=O)N(C)C`, the Potency entry in [1], in [2], in test [3], in test [4], in test [5] and in test [10] was “inactive” each time. Also, the Potency result in [16], in test [17], in test [11], in [18], in test [6] and in test [7] was “inactive” throughout. In addition, the Potency entry in test [12], in test [13], in test [14] and in [9] was “inactive” each time. The molecule was classed as inactive in test [15] and in test [8].
For `CC(=O)[O-].CC(=O)[O-].[Hg+2]`, the Potency is 10.9 µM (active) in test [1]; 3.06 µM (active) in test [2]; 6.11 µM (active) in test [3]; 21.7 µM (active) in test [10]; 1.37 µM (active) in [11]; 3.44 µM (active) in test [18]. Moreover, the figures for the Potency in [6], in [7] and in test [14] were 13.8 µM (active), 24.5 µM (active) and 6.11 µM (active), respectively. Besides, in test [9], the Potency result was “inactive”.
Take `[Cl][Sb]([Cl])[Cl]`: the Potency was 24.3 µM (active) in test [1] and 54.5 µM (active) in test [10]. In addition, the Potency result in test [2], in test [3], in test [5], in test [16], in test [11] and in test [6] was “inactive” each time. Also, the Potency result in [7], in [12], in [13], in test [14] and in test [9] was “inactive” throughout. Moreover, the molecule was classed as inactive in test [15] and in test [8].
With `C[C@]12CC[C@@H]3c4ccc(OC(=O)N(CCCl)CCCl)cc4CC[C@H]3[C@@H]1CC[C@@H]2O`, the Potency entry in test [1], in test [2], in test [3], in [5], in test [10] and in test [16] was “inactive” each time. In addition, the Potency result in test [11], in test [6], in test [7], in test [13], in test [14] and in test [9] was “inactive” in each case. For the same molecule, the result in test [15] and in test [8] was inactive.
On to `CC(=O)[O-].CC(=O)[O-].O.O.[Cd+2]`, for which the Potency result in [1], in test [7] and in test [9] was “inactive” in each case. Moreover, the Potency in [2] was 60.3 µM (active); in [3] it was 53.7 µM (active); in [10], 60.3 µM (active); in [17], 603 nM (active); in test [11] it was 19.1 µM (active); in test [18], 15.1 µM (active). The Potency in test [14] was 8.51 µM (active). Also, the result in test [8] was inactive.
With `CCCCCCCCCBr`, the Potency entry in test [1], in test [2], in test [4], in [5], in [10] and in [16] was “inactive” in each case. For the same molecule, the Potency entry in test [17], in [11], in test [18], in test [6], in test [7] and in [12] was “inactive” in each case. In addition, the Potency result in test [13], in [14] and in test [9] was “inactive” in each case. In addition, the molecule was called inactive in test [15] and in test [8].
